From PubChem BioAssay
TDP-43 yeast inh: inhibitors of TDP-43 toxicity in yeast | Potency, µM (series often up to 46.1 µM), inactives show at the highest dose growth rescue (activation), hits mostly activators | 410,000 tested, 1.8% active | TDP-43 expressing yeast growth rescue, BacTiter-Glo, 24 h; note: potency is the fitted concentration of half-maximal effect; % of control where 0% means no effect; nearly all actives have a fitted effect of over 50% in size
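Growth rescue of TDP-43-toxic yeast measured as ATP luminescence (BacTiter-Glo). Cells grown to mid-log in raffinose, induced in galactose at OD600=0.02, exposed to compound 24 hr at 30 deg C.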
Abeta rescue: restores growth of yeast expressing A-beta42 peptide; yeast expressing A-beta42, growth rescue, OD600, 48 h; response scale: 0% DMSO, 100% iron-clioquinol control; Potency, µM (top dose mostly 46.1 µM), hits mostly activators; 410,000 tested, 0.063% active; AID 1347071; note: potency is the fitted concentration of half-maximal effect; nearly all actives have a fitted effect of over 55% in size
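Yeast A-beta toxicity model in growth medium with pinned compounds, 48 h at 30 C; growth read as absorbance at 600 nm. Normalized to FeCl3/clioquinol equimolar mix (positive) and DMSO (negative).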
LDHA inh: LDHA (human) enzyme inhibition | 480,000 tested, 0.15% active | purified LDHA, NADH/diaphorase-resazurin fluorescence; stronger effect = lower value | P00338 | activity change, % (values are at about 110 or 230 µM); in the data active = activity change below about -30%; inconclusive = mostly about -25% to -30%;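 note: plate controls were DMSO wells for no effect and wells without enzyme for full effect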
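LDH5 2 nM; NADH 0.06 mM, pyruvate 0.2 mM; 200 mM Tris pH 7.4, EDTA, Tween-20; 5 min RT. Detection: diaphorase 0.133 mg/mL + resazurin 37 µM, fluorescence ex540/em590 at 0 and 20 min; normalized to enzyme-free and DMSO wells.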
FUS suppressor: suppressors of FUS proteinopathy in yeast; S. cerevisiae FUS-expressing, growth rescue, OD600, 24 h; Potency, µM (highest dose often 76.6 µM), usual class: activators; 390,000 tested, 0.24% active; AID 1347120;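 note: potency is the fitted concentration of half-maximal effect; plate controls were DMSO vehicle for no effect and reference control for full effect; nearly all actives have a fitted effect of over 55% in size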
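Read-out: OD at 600 nm after 24hr at 30C, reporting rescue of FUS-induced yeast toxicity. Cells at OD 0.005 in galactose (2%) minimal medium; compounds tested in a dilution series; CP55940 titration from 92uM final as control.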
mIDH1 inhibitor: human IDH1 R132H inhibition; 390,000 tested, 0.093% active; Potency, µM (titrated, usually from 76.6 µM), without a hit: at the top dose activity change, negative = inhibition, most hits filed as inhibitors; IDH1-R132H enzyme, NADPH consumption, diaphorase/resazurin fluorescence; AID 602179; O75874; note: potency is the fitted concentration of half-maximal effect; % is set by controls: 0 for no effect and ±100 for the full control effect; nearly all actives have a fitted effect of over 65% in size
Target sequence (O75874 whole entry R132H, stated change not applied): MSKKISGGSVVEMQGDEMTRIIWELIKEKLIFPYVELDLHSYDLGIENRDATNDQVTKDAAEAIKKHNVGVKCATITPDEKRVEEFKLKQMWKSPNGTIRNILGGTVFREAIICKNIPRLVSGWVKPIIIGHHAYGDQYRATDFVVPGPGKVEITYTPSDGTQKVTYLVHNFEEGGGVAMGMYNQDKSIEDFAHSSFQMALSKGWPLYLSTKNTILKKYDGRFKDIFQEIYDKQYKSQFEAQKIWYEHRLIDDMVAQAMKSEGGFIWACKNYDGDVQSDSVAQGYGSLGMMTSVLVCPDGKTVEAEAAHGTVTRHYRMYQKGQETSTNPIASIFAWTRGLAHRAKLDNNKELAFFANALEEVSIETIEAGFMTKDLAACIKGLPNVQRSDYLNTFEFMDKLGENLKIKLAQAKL
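IDH1-R132H (0.5 ug/mL dispensed) in pH 7.5 Tris buffer was preincubated 30 min with compound, then given a substrate mix of 0.016 mM NADPH and 2 mM alpha-KG for 80 min at room temperature; remaining NADPH was read by diaphorase/resazurin fluorescence.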
aSyn rescue: alpha-synuclein toxicity inhibition in yeast; Yeast expressing alpha-synuclein, growth rescue, BacTiter-Glo, 24 h; Potency, µM (highest dose often 46.1 µM), inactives show at the top dose growth rescue (activation), usual class: activators; 370,000 tested, 0.14% active; AID 652106; note: potency is the fitted concentration of half-maximal effect; % of control where 0% means no effect; nearly all actives have a fitted effect of over 65% in size
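Readout is rescue of growth in alpha-synuclein-expressing yeast, so inhibitors of toxicity appear as activators. Growth after 24 hr at 30 deg C in galactose medium is quantified by luminescence.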
* hit, by the source's call; i = inactive; ? = inconclusive; . = no result shown. Compounds with a hit are over-represented: about 2% of the library has one in this group of screens. Unless noted, calls come from the whole dose curve; as a rule, active = well fitted curve in the direction sought with a large enough effect; inconclusive = small, poorly fitted or top-dose-only effect, or another doubt; inactive = no such curve, though single readings can be large; an effect the other way counts as inactive or inconclusive.

SMILES | TDP-43 yeast inh | Abeta rescue | LDHA inh | FUS suppressor | mIDH1 inhibitor | aSyn rescue
O=C(Nc1ccccc1)C1CC(=O)N(Cc2ccccc2)c2nc3ccccc3n21 (configuration not stated) | . | . | 2 | . | . | .
COc1ccc(C(=O)CSc2nc3ccccc3n2CC(=O)NC(C)(C)C)cc1 | 0% | i | 0 | i | -1% | 14µM*
C=CCSc1nc2c(c(=O)[nH]c(=O)n2C)n1CCOC | . | . | -19 | . | . | .
O=C(NCc1cccs1)c1cccc2c(-c3cccnc3)coc12 | 18µM* | i | -2 | i | . | 3%
Cc1c(C(=O)NCCSCc2c(F)cccc2Cl)cnn1-c1ccc(Cl)cc1 | 20µM* | i | -7 | i | 2% | -1%
Cc1cccc(CNC(=O)c2ccco2)c1 | . | . | -4 | . | . | .
COc1ccc(O)c(-c2cc(-c3ccccc3Cl)[nH]n2)c1 | 18µM* | i | -5 | i | -1% | -15%
Cc1ccc2c(c1)NC(SCC(=O)Nc1cccc(Br)c1)=NS2(=O)=O | . | . | 7 | . | . | .
Nc1nnnn1NCc1ccc(-c2cccc(Cl)c2)o1 | . | . | 0 | . | . | .
Cc1occc1C(=O)N/N=C/C(Br)=C/c1ccccc1 | 14µM* | i | -1 | i | 4% | -14%
O=C1CC(c2ccc(Br)cc2)c2c(ccc3ccccc23)N1 (configuration not stated) | 35µM* | i | 2 | i | -31% | .
CC(C)(C)C1CCc2sc(C(=O)NNC(=O)CCl)cc2C1 (configuration not stated) | 13µM* | i | -3 | i | ? | 1%
CCOC(=O)N1CCN(C(=O)C[C@H]2C[C@@]3(C(=O)OC)C(=C[C@H](C(C)C)O[C@@H]3C3CC3)N(CCc3ccc(OC)c(OC)c3)C2=O)CC1 | . | . | . | i | . | .
COC(=O)c1cccc(CN2C(=O)SC(Nc3ccc(Cl)cc3)C2=O)c1 (configuration not stated) | 16µM* | i | -1 | i | 5% | .
O=C(NC12CC3CC(CC(C3)C1)C2)c1ccc([N+](=O)[O-])o1 | 20µM* | i | 1 | i | 5% | -28%
CC(C)(C)n1nnnc1C(c1cccnc1)N1CCN(c2ccccn2)CC1 (configuration not stated) | -5% | i | -1 | i | 0% | 10%
COc1ccc(CCC(=O)OCC(=O)c2cccc(Br)c2)cc1OC | . | . | 15 | . | . | .
O=C(CSC1=NCCS1)Nc1ccc(S(=O)(=O)NC2CCCCC2)cc1 | -24% | i | -9 | 40µM* | 3% | 3%
CC1Cc2ccccc2N1C(=O)/C=C/c1cccc(F)c1 (configuration not stated) | 20µM* | i | -4 | i | 11% | 6%
CCCN(CC)c1ccc(/C=N/NC(=S)Nc2ccc(C)cc2)cc1 | . | . | 4 | . | . | .
COc1ccc(NC(=O)c2sc3nc4c(c(-c5ccco5)c3c2N)CCC4)cc1 | . | . | 4 | . | . | .
CCOC(=O)C(C#N)=C1SC(C(=O)OCC)C(C(=O)OCC)S1 (configuration not stated) | . | . | -2 | . | . | .
CCC1CCc2sc(C(=O)N(C)CC(=O)Nc3ccc(OC)cc3)cc2C1 (configuration not stated) | 11µM* | i | 1 | i | 3% | 24%
O=C(c1ccccc1)c1ccc(C(=O)N2CCN(c3ccccc3Cl)CC2)cc1 | 11µM* | i | -5 | ? | -1% | 1%
CC(=O)N1N=C(c2ccco2)CC1c1ccc(Br)cc1 (configuration not stated) | 20µM* | i | -6 | i | 0% | 4%
SMILES | TDP-43 yeast inh | Abeta rescue | LDHA inh | FUS suppressor | mIDH1 inhibitor | aSyn rescue
O=C(c1ccc(Cl)cc1)N1CCC(C(=O)N2CCCc3ccccc32)CC1 | 14µM* | i | -8 | . | -2% | -2%
Fc1ccccc1Cn1c(-c2ccccc2)nc2ccccc21 | 22µM* | i | 3 | i | 9% | .
O=C1NCCc2onc(-c3ccc(Br)cc3)c21 | 35µM* | i | -6 | i | . | -18%
Cc1oc2cc(OC(=O)c3ccc(S(C)(=O)=O)cc3)ccc2c(=O)c1-c1ccccc1 | . | . | -2 | . | . | .
CCN(CC)C(=O)[C@H]1C[C@H](CC(=O)NCC23CC4CC(CC(C4)C2)C3)C(=O)N2CCc3c([nH]c4ccc(Cl)cc34)[C@]12C | 20µM* | i | 0 | i | -15% | ?
O=C1c2ccccc2NC(c2ccc(F)cc2)N1Cc1ccccc1 (configuration not stated) | 20µM* | i | -2 | i | -5% | 2%
COc1cc(/C=N/NC(=S)NC2CC3CCC2C3)ccc1O (configuration not stated) | 22µM* | 11µM* | 1 | i | 2% | -9%
Cc1ccc(S(=O)(=O)/N=C2/NC(=O)/C(=C/c3cc([N+](=O)[O-])ccc3O)S2)cc1 | -11% | i | -51* | i | -8% | -1%
NC(=S)N=Nc1ccc(O)cc1 | 13µM* | i | 19 | . | 8% | -15%
NC(=O)c1oc2ccccc2c1NC(=O)CCc1ccccc1 | 11µM* | i | 0 | i | -1% | 1%
O=C(c1cc2ccc3cccnc3c2[nH]1)N1CCN(c2cccc(Cl)c2)CC1 | 13µM* | i | 2 | ? | 3% | .
FC(F)(F)c1ccc(NC(=S)NC2CC2)cc1 | . | . | -2 | . | . | .
Cc1ccc(Cc2c(-c3ccccc3)nc3c4ccccc4ccn23)cc1 | 14µM* | i | 4 | ? | . | 1%
CCc1ccc(NC(=O)Cn2c(=O)c3cccn3c3ccccc32)cc1 | -9% | i | -11 | i | 6% | -11%
Cc1onc(-c2c(Cl)cccc2Cl)c1C(=O)c1ccc(F)cc1 | 13µM* | i | -2 | i | 5% | 0%
CCOc1ccc2[nH]cc(S(=O)(=O)c3ccc(Cl)cc3)c(=O)c2c1 | 2% | i | -44* | i | -18% | -5%
Cc1cc(OC(C)C(=O)Nc2ccc3nsnc3c2)ccc1Cl (configuration not stated) | . | . | 11 | . | . | .
Nc1nc(F)nc2c1ncn2[C@@H]1O[C@H](COP(=O)(O)O)[C@@H](O)[C@@H]1O | . | . | . | i | . | .
CCc1cc(C(=O)Cc2ccc(F)cc2)c(O)cc1O | 13µM* | i | -1 | i | 0% | 8%
CC(=O)CSc1nnc2cc(C)c3ccccc3n12 | -1% | i | -4 | i | 2% | -4%
CCOC(=O)c1cc2cc(C(C)CC)ccc2[nH]1 (configuration not stated) | . | . | 6 | . | . | .
COCCn1c(=O)sc2ccccc2c1=O | ? | i | -9 | i | 3% | 2%
Cn1cnc([N+](=O)[O-])c1S(=O)(=O)Oc1cccc2ccccc12 | ? | i | 20 | i | -8% | -47%
C=CCn1c(C)cc(C(=O)CSc2nnc(NC(C)C)s2)c1C | 22% | i | 2 | i | 5% | -10%
FC(F)(F)c1cc(CCN2C(=S)NC[C@@H]2Cc2ccccc2)cc(C(F)(F)F)c1 | 22µM* | ? | -1 | ? | 10% | -22%
CCNC(=O)/C(C#N)=C/c1c(N2CCN(C)CC2)nc2c(C)cccn2c1=O | 10% | i | -3 | i | 2% | 2%
O=S(=O)(NCc1c(Cl)cccc1Oc1ccccc1)c1ccccc1 | ? | i | 3 | i | 1% | 18%
Cc1nn(Cc2ccc(F)cc2)c(C)c1NC(=O)c1cnn2c1NC(c1ccccc1)CC2C(F)(F)F (configuration not stated) | 3% | i | -3 | ? | -2% | 1%
